# Tested on: LXRa:RXRa (NR concentration 270 nM, RXRa partner concentration 90 nM)
# Assay: PBM binding z-score (relative to random genomic background probes); higher = stronger binding; sequences stand for … in GC…GCGATTGACAGCGTAGAATGAAGG
# Procedure, shortened: (§1)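 Binding buffer was PBS pH 7.4 with 2% milk, 0.02% Triton X-100, 1 mM DTT, 0.2 mg/mL BSA and 0.4 mg/ml salmon testes DNA. In it, ligand-free nuclear receptor dimers were incubated 1 h on custom Agilent 4×180K protein-binding microarrays carrying double-stranded probes. Antibodies against each partner (one per run) detected binding, and z-scores were calculated against random background probes after regression normalization of scanned fluorescence.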
row,Sequence,PBM binding z-score
1,ATATGTAGGTTATCGGGGCATTCAGTTTGCGCAT,1.49
2,TCTAGTTGGTCAAATGTCACACACTCGAAATGCG,0.965
3,CTACCAAGGTGAACAAGGTCGTTGGTTACTATTC,1.4
4,TCTTGTAGGTCAGCAGGTTAAGAAAGCTGGCCAA,2.55
5,CGAACTTGGTCAGAACAGGACAGTGAAGGATGAT,-0.426
6,ACAGACAGGTGAGTGAAGGTAACTGAGCTGGACG,-0.0639
7,TCTATTAGTTGAAGGGCATCCGACGAGTCCGTTT,0.85
8,AGTCAAAGTTCATCTAGGTAAAGTAAGATATGCT,5.97
9,CCTTACGGGTCAAGGTTACAGCACGGGTGGTACG,3.96
10,CAAACTACGTCAAGGTCAAAGTCGGTTTGTGCCA,4.23
11,CCTCGGAGGACATCAGGAGGTCAGAGCTGCCAGA,1.87
12,AGAACGAGGGCAATGAGTTGGTAGCACGGGTGGC,0.0909
13,AGTTAAAGTTCAGGACGAGGTAACGTAAAGCACG,3.97
14,ACAGACAGGTGAGTGCAGGTAACTCAGCTGGACG,-0.289
15,TCATATAGGTAAAAGGTGAAAGCCGGTGTGGTAA,2.07
16,GCTGCTTGGTCAGGTTGGTCAGCTAACGGGTACG,-0.383
17,CCTTACGGGTCACTCCAGGTTAGAGCATCGGAGT,6.91
18,CCTACTGGGCCAAAAAGGACATTGATGCCGATAA,-0.495

# Tested on: LXRa homodimer (NR concentration 270 nM)
# Assay: as above
# Procedure, shortened: as §1
row,Sequence,PBM binding z-score
1,CTACCAAGGTGAACAAGGTCGTTGACTACTATTC,0.0971
2,GCTAGCTGGTCAGTAAAAGGTCACACACCGGTCG,4.35
3,AGTCAAAGTTCACTAGGTAACGTCAGATTCAGCT,2.92
4,CTCGAAAGGTAGGTTGAGGTGAGTATACGGATAA,-0.2
5,TCATATAGGTAAATGCGAGGTGAAAGTCCGATCT,0.216
6,TAGCCTAGGGCATTGGGCCAGTATAGTACGCATC,-0.318
7,ATCTCTAGGTAAAGTTCAGTAAAAGATCGATAGA,1.7
8,CAGCCTAGGTCAGGGCTAGTATAGGAGGAACGTT,-0.359
9,CAGACTAGGTCAGGGCCAGTATAGGAGGAACGTT,-0.52
10,CCTCGGAGGACAGAAGGTCAGAGTTGTCCGCTTT,0.486
11,CTCGAAAGGTCGGTTGAGGTGAGTATCCGGATAA,-0.338
12,ATCGAAAGGTCGAGGTGAGTATAGAGAAAGGGAA,0.072
13,AATACAGGGTCATCGTAGGCCAAAGTACGCACAG,3.34
14,CGTCCAAGCTCAATGCTAGGTCAGTGAAAGCATT,0.428
15,ATCTCTAGGTAAAGATAGTTCAGTGACTGCAAAT,0.906
16,TCTATTAGTTGAAGGGCAACCGGCGAGTCCGTTT,0.417
17,CTCGAAACGTCGGTTGAGGTGAGTATACGGATAA,-0.566
18,ACTAGCAGGCCAAGGGACACTCAAGATTAGTCCG,-0.423
19,TTACCAAGGTTAAGGTCGTTGATCCCTCTGTAGA,0.608
20,GCTGCTAGGTCAGGTTGGACAGCTAACGGGTACG,-0.119

row,Sequence,PBM binding z-score
1,GCTATTCGTTGAAAGGGCAACCGAATGATTCTCG,0.342
2,CAAACTAGGTCAAAGGTCAATGTCGAGCCAACCA,4.92
3,ATATGTAGGTTATCGGGGCATTCAGTTTGCGCAT,0.936
4,TCTAGTTGGTCAAATGTCACACACTCGAAATGCG,0.736
5,CTACCAAGGTGAACAAGGTCGTTGGTTACTATTC,0.281
6,TCTTGTAGGTCAGCAGGTTAAGAAAGCTGGCCAA,0.186
7,CGAACTTGGTCAGAACAGGACAGTGAAGGATGAT,-0.321
8,ACAGACAGGTGAGTGAAGGTAACTGAGCTGGACG,-0.513
9,TCTATTAGTTGAAGGGCATCCGACGAGTCCGTTT,0.486
10,AGTCAAAGTTCATCTAGGTAAAGTAAGATATGCT,5.01
11,CCTTACGGGTCAAGGTTACAGCACGGGTGGTACG,0.209
12,CAAACTACGTCAAGGTCAAAGTCGGTTTGTGCCA,2.86
13,CCTCGGAGGACATCAGGAGGTCAGAGCTGCCAGA,1.11
14,AGAACGAGGGCAATGAGTTGGTAGCACGGGTGGC,-0.759
15,AGTTAAAGTTCAGGACGAGGTAACGTAAAGCACG,1.7
16,ACAGACAGGTGAGTGCAGGTAACTCAGCTGGACG,-0.365
17,TCATATAGGTAAAAGGTGAAAGCCGGTGTGGTAA,0.0111
18,GCTGCTTGGTCAGGTTGGTCAGCTAACGGGTACG,-0.554
19,CCTTACGGGTCACTCCAGGTTAGAGCATCGGAGT,0.78
20,CCTACTGGGCCAAAAAGGACATTGATGCCGATAA,-0.28

# Tested on: LXRb:RXRa (NR concentration 270 nM, RXRa partner concentration 90 nM)
# Assay: as above
# Procedure, shortened: as §1
row,Sequence,PBM binding z-score
1,CTACCAAGGTGAACAAGGTCGTTGACTACTATTC,1.79
2,GCTAGCTGGTCAGTAAAAGGTCACACACCGGTCG,3.88
3,AGTCAAAGTTCACTAGGTAACGTCAGATTCAGCT,2.84
4,CTCGAAAGGTAGGTTGAGGTGAGTATACGGATAA,-0.0661
5,TCATATAGGTAAATGCGAGGTGAAAGTCCGATCT,0.944
6,TAGCCTAGGGCATTGGGCCAGTATAGTACGCATC,-0.673
7,ATCTCTAGGTAAAGTTCAGTAAAAGATCGATAGA,1.29
8,CAGCCTAGGTCAGGGCTAGTATAGGAGGAACGTT,0.186
9,CAGACTAGGTCAGGGCCAGTATAGGAGGAACGTT,0.152
10,CCTCGGAGGACAGAAGGTCAGAGTTGTCCGCTTT,1.21
11,CTCGAAAGGTCGGTTGAGGTGAGTATCCGGATAA,1.44
12,ATCGAAAGGTCGAGGTGAGTATAGAGAAAGGGAA,2.77
13,AATACAGGGTCATCGTAGGCCAAAGTACGCACAG,5.36
14,CGTCCAAGCTCAATGCTAGGTCAGTGAAAGCATT,-0.0522
15,ATCTCTAGGTAAAGATAGTTCAGTGACTGCAAAT,0.867
16,TCTATTAGTTGAAGGGCAACCGGCGAGTCCGTTT,0.88
17,CTCGAAACGTCGGTTGAGGTGAGTATACGGATAA,-0.297
18,ACTAGCAGGCCAAGGGACACTCAAGATTAGTCCG,-0.897
19,TTACCAAGGTTAAGGTCGTTGATCCCTCTGTAGA,2.66
20,GCTGCTAGGTCAGGTTGGACAGCTAACGGGTACG,0.0809

row,Sequence,PBM binding z-score
1,GCTATTCGTTGAAAGGGCAACCGAATGATTCTCG,0.644
2,CAAACTAGGTCAAAGGTCAATGTCGAGCCAACCA,6.96
3,ATATGTAGGTTATCGGGGCATTCAGTTTGCGCAT,2.57
4,TCTAGTTGGTCAAATGTCACACACTCGAAATGCG,1.29
5,CTACCAAGGTGAACAAGGTCGTTGGTTACTATTC,1.71
6,TCTTGTAGGTCAGCAGGTTAAGAAAGCTGGCCAA,2.16
7,CGAACTTGGTCAGAACAGGACAGTGAAGGATGAT,-0.516
8,ACAGACAGGTGAGTGAAGGTAACTGAGCTGGACG,-0.288
9,TCTATTAGTTGAAGGGCATCCGACGAGTCCGTTT,0.661
10,AGTCAAAGTTCATCTAGGTAAAGTAAGATATGCT,4.24
11,CCTTACGGGTCAAGGTTACAGCACGGGTGGTACG,2.99
12,CAAACTACGTCAAGGTCAAAGTCGGTTTGTGCCA,3.54
13,CCTCGGAGGACATCAGGAGGTCAGAGCTGCCAGA,1.17
14,AGAACGAGGGCAATGAGTTGGTAGCACGGGTGGC,-0.443
15,AGTTAAAGTTCAGGACGAGGTAACGTAAAGCACG,1.91
16,ACAGACAGGTGAGTGCAGGTAACTCAGCTGGACG,-0.549
17,TCATATAGGTAAAAGGTGAAAGCCGGTGTGGTAA,1.77
18,GCTGCTTGGTCAGGTTGGTCAGCTAACGGGTACG,-0.457
19,CCTTACGGGTCACTCCAGGTTAGAGCATCGGAGT,4.42
20,CCTACTGGGCCAAAAAGGACATTGATGCCGATAA,-0.539

# — the supplement of paper PMC6555819
